# Assay results taken from PubChem BioAssay AID1499 (Sanford-Burnham Center for Chemical Genomics, 2009).
# In all, about 93,000 compounds went through this assay and about 65 (0.07%) were called active. Many of the other results were omitted from the sample, so actives are more common in it than they were. Values without a mark were called inactive.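 Rule for the calls: active = 10 µM primary screen giving 50% or more activity, confirmed by 40% or more on retest at that dose; inactive = the rest.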
# Biological target: Integrin beta-2 (Homo sapiens) + Integrin alpha-M (Homo sapiens) (UniProt P05107+P11215)
# Assay: agonists of integrin CD11b/CD18-fibrinogen binding – K562 cells, luminescence, primary screen (AID 1499)
# Settings: K562 CD11b/CD18 adhesion to fibrinogen, ATPlite luminescence; at 10 µM; stronger effect = higher value
# Chain of Integrin beta-2 (Homo sapiens) + Integrin alpha-M (Homo sapiens) (P05107 whole entry, looked up, other chains not shown): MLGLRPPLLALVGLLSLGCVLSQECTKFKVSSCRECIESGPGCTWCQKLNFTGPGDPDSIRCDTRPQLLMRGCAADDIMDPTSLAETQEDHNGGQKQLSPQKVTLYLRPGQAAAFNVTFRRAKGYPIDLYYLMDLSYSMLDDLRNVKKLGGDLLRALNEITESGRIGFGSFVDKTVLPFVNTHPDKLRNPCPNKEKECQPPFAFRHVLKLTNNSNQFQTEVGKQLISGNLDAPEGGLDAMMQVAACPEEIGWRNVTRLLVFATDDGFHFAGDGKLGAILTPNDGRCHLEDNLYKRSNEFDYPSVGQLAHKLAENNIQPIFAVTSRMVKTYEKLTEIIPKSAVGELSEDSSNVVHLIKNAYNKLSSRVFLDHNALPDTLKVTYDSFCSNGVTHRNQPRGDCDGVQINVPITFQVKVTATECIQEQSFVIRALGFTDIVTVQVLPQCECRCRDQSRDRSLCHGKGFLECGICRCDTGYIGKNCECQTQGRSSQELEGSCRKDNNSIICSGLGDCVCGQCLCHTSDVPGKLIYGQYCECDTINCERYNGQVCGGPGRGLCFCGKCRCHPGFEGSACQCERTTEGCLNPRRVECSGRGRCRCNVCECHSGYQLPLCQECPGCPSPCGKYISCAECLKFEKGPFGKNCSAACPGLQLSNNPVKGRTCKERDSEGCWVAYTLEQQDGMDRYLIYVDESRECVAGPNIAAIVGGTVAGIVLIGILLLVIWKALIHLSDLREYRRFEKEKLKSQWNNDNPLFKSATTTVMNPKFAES
row,SMILES,activation
1,COC(=O)N/N=C/c1ccc(-c2ccc(Cl)c(Cl)c2)o1,-1.3%
2,O=C(COC(=O)CSc1nnc(-c2ccc(Cl)cc2)o1)Nc1cc(Cl)cc(Cl)c1,25.1%
3,Cc1cccc(OCc2ccc(C(=O)Nc3ccc(F)cc3)cc2)c1,-6.2%
4,Cc1ccc(/C=N/NC(=O)CNC(=O)COc2ccccc2)o1,6.3%
5,CCc1nnc(NC(=O)[C@@H](NC(=O)c2cccc(C)c2)C(C)C)s1,-1.2%
6,CN(C)CCCO/N=C(\c1ccccc1)c1ccncc1,3.7%
7,C/C(=N\NC(=O)CCn1nc(C)cc1C)C(C)(C)C,2.8%
8,Cc1ccc(NC(=O)Nc2ccccc2)c(Br)c1,12.1%
9,COCCn1c(=NC(=O)c2ccccc2[N+](=O)[O-])sc2cc(S(C)(=O)=O)ccc21,2%
10,Cc1c(C(=O)NCCN2C(=O)S/C(=C\c3cccs3)C2=O)cccc1[N+](=O)[O-],23%
11,CC(NC(=S)Nc1ccccc1)C1COc2ccccc2O1 (configuration not stated),-1.1%
12,CC(C)(C)OC(=O)N/N=C/c1ccc(C(=O)O)cc1,0.2%
13,C=CCn1c(SCn2nnc3ccccc3c2=O)nnc1-c1ccc(Cl)cc1,4.1%
14,COc1ccc2oc(-c3cccc(NC(=O)CSc4ccc(Cl)cc4)c3)nc2c1,13.1%
15,COC(=O)C1=C(NC(=O)C(C)(C)C)CCS1,1.8%
16,CC(C)NC(=S)N1CCN(S(C)(=O)=O)CC1,0.6%
17,Cc1ccc(NC(=O)C(=O)NCc2ccc(/C=N/NC(=O)c3c(C)nc4cc(C)ccn34)o2)cc1,100%
18,CC(=O)Nc1ccc(Nc2c([N+](=O)[O-])cc(S(C)(=O)=O)cc2[N+](=O)[O-])cc1,-0.7%
19,O=C(Cc1c[nH]c2ccccc12)N/N=C/c1cccc(F)c1,1%
20,CCOC(=O)NC(=O)CSc1nnc(SCCC(=O)O)s1,-3.3%
21,Cc1cc(C)c[n+](-c2nc3ccccc3nc2[N-]S(=O)(=O)c2cccs2)c1,2.1%
22,CCOC(=O)c1c(NC(=O)C2CCN(S(=O)(=O)c3ccc(Cl)cc3)CC2)sc2c1CCCC2,15.1%
